Measured values from PubChem BioAssay (NCATS).
Records with an inconclusive call do not appear. Values without a mark were called inactive. The source made the active and inactive calls. Calls come from the whole dose curve; as a rule, active = well fitted activation curve with a large enough effect; inconclusive = small, poorly fitted or top-dose-only effect; inactive = no such curve, though single readings can be large or run the other way.

target: Cellular tumor antigen p53 (Homo sapiens) (UniProt P04637); assay: Primary qHTS for small molecule compounds that upregulate eGFP-tagged delta133p53alpha (in N-terminal) cells. (AID 2060322); conditions: NCI-H358 eGFP-delta133p53alpha fluorescence, 24 h; activation: stronger effect = higher value; note: nearly all actives have a fitted effect of over 75% in size;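 for activation: series mostly up to about 56 µM; 0% = DMSO vehicle and 100% = reference activator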
Method in brief: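 NCI-H358 cells pre-induced 24 h with 10 ng/ml doxycycline to express N-terminal eGFP-delta133p53alpha, then dosed 24 h at 37C without doxycycline; fixed, Hoechst-stained, GFP intensity by laser scanning cytometry, normalized to DMSO (0%) and 57.5 uM 5-azacytidine (100%).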
Potency is the fitted concentration of half-maximal effect.

Cellular tumor antigen p53 (Homo sapiens), sequence (P04637 whole entry, looked up): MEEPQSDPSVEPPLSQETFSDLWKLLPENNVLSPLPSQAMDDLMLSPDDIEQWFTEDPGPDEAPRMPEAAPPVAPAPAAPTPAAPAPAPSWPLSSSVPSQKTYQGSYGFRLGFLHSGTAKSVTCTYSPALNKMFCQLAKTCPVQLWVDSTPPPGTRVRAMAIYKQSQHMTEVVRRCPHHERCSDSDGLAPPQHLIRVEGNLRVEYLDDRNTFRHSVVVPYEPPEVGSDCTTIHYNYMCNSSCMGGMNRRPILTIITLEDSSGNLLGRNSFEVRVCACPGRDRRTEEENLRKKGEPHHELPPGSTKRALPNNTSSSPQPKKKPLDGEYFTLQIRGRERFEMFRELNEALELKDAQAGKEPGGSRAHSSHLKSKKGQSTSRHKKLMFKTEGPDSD

SMILES	activation [%]	Potency
CC(C)=CCC1C(=O)N(c2ccccc2)N(c2ccccc2)C1=O	-15.3	–
CC(C)C(=O)OCc1cccc(OC(=O)[C@@H]2N3C(=O)[C@@H](NC(=O)Cc4ccccc4)[C@H]3SC2(C)C)c1	-5.86	–
O=C(/C=C/c1ccccc1)OCc1ccccc1	-23.2	–
N#C/C(=C1/SC[C@@H](c2ccc(Cl)cc2Cl)S1)n1ccnc1	-25.9	–
CCCc1ncc(C[n+]2ccccc2C)c(N)n1	13.4	–
CCN(C(=O)CO)[C@H]1CN(C(=Nc2cccc(OC(F)F)c2)NC#N)N=C1c1ccc(Cl)c(Cl)c1	19	–
FC(F)(F)C(Cl)Br (stereo unspecified)	8.37	–
COc1cc(C)nc(-n2nc(C)cc2OC)n1	-12.6	–
CC1(C)S[C@H]2[C@H](NC(=O)[C@@H](N)c3ccc(O)cc3)C(=O)N2[C@@H]1C(=O)O	-5.39	–
O=C1O[C@H](CO)[C@@H](O)[C@H](O)[C@H]1O	6.69	–
COc1cc(C=CC(=O)O)ccc1O	-12.5	–
COC(=O)c1nc(Cl)c(Cl)nc1N	–	27.6 µM (active)
NCc1ccccc1Sc1ccccc1CO	15.3	–
C[C@@H]1C[C@H]2[C@@H]3CCC4=CC(=O)C=C[C@]4(C)[C@@]3(F)[C@@H](O)C[C@]2(C)[C@H]1C(=O)CO	0.837	–
C=C1C(=O)O[C@H]2[C@@H]1CCC(C)=CCC[C@@]1(C)O[C@@H]21	–	19.3 µM (active)
CC(C)CCCC(C)CCCC(C)CCCCC(C)CCCC(C)CCCC(C)C (stereo unspecified)	14.1	–
